The list is not random: actives were taken first. Their share in the collection is about 0.75%.
TSHR antagonist: Antagonists of the Thyroid Stimulating Hormone Receptor: HTS campaign | AID 504810, 2011 | activity change, negative = inhibition, % at 11.5 µM | Thyrotropin receptor (Homo sapiens), P16473 | TSHR-expressing cells, TSH-stimulated cAMP HTRF, 2 h; hits give low values | 330,000 compounds, 0.2% hits;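 active means activity change below a set negative limit, meaning inhibition stronger than a set level, cut at about -70% in these data; inconclusive means activity change between two set negative limits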
Target sequence (P16473 whole entry, looked up): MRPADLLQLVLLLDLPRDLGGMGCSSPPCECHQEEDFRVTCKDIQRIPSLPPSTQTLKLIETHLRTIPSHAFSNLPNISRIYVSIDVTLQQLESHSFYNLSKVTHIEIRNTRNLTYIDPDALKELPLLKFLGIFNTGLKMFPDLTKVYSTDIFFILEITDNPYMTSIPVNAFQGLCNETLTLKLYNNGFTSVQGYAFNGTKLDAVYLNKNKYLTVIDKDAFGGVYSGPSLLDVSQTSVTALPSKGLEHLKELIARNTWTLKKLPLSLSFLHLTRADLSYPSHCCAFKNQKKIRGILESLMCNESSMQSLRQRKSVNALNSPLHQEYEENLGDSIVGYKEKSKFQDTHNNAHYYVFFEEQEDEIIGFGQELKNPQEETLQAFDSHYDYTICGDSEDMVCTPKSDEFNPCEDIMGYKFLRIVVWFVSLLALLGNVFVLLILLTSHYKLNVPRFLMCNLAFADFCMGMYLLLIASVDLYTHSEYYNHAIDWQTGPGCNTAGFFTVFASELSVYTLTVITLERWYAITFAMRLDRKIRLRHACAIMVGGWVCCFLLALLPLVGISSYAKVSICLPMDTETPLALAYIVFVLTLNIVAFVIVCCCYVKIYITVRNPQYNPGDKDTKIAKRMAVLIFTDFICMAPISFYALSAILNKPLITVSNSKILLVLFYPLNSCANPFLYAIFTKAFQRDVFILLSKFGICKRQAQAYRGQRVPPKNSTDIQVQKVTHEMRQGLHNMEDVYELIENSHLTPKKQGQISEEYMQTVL
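Cell-based HTRF cAMP assay; TSHR cells + compound, TSH EC80 (4nM final), 2 h, 37 deg C. Lysis with anti-cAMP cryptate and cAMP-d2, 30 min RT, read 665/620 nm.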
TCR activator: Activators of T cell receptors: qHTS campaign; primary human leukocytes, anti-CD3, IL-2 HTRF, 48 h; Potency, µM (doses to about 9.22 µM), actives largely listed as activators; 330,000 tested, under 10 active; AID 504894, 2011
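Using a-CD3 beads without co-stimulation, primary human leukocytes were exposed to compounds for 48 hr. An HTRF IL-2 kit measured the cytokine, with europium-to-d2 energy transfer producing emission at 665nm upon 320nm excitation.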
uPA surface inh: qHTS for Inhibitors of Cell Surface uPA Generation; cell surface uPA generation assay, qHTS; AID 540303, 2011; Potency, µM (highest dose often 38.3 µM), actives largely listed as inhibitors; 330,000 compounds, 0.31% hits; active means well fitted inhibition curve with a large enough effect; inconclusive means small, poorly fitted or top-dose-only effect; inactive means no such curve, though single readings can be large or run the other way; tested in mouse RAW 264.7 cells; further: nearly all actives have a fitted effect of over 55% in size
PKM2 activator: qHTS Assay for Activators of Human Muscle isoform 2 Pyruvate Kinase; 260,000 compounds, 0.34% hits; AID 1631, 2009; Potency, µM (titrated, usually from 57.5 µM), most hits filed as activators; purified PKM2, Kinase-Glo ATP luminescence, activation; response scale: 0% is enzyme alone, no compound; Pyruvate kinase PKM (Homo sapiens), P14618; further: nearly all actives have a fitted effect of over 55% in size
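ATP formation by purified human PK-M2, quantified via coupled luciferase luminescence after 1 h at room temperature with 0.1 mM ADP and 0.5 mM PEP final.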
Each line names hits and unclear results; the compound was inactive in the other large screens. Unless noted, the call rests on the fitted dose curve; in most records, active means well fitted curve in the direction sought with a large enough effect; inconclusive means small, poorly fitted or top-dose-only effect, or another doubt; inactive means no such curve, though single readings can be large; an effect the other way counts as inactive or inconclusive.

O=S1(=O)C=C(Sc2nc3cc(Cl)ccc3o2)c2ccccc21	TSHR antagonist -77.6
COc1ccc(N2C(=NC(=O)CC3CCCCC3)SC3CS(=O)(=O)CC32)cc1 (stereo not drawn)	none (no result: PKM2 activator)
CCOCCCNC(=O)CCn1nc(-c2ccc(Cl)cc2)ccc1=O	none (no result: PKM2 activator)
NC(=O)c1cc(S(=O)(=O)NCc2cccc(Br)c2)cs1	none (no result: PKM2 activator)
Cc1ccc(S(=O)(=O)N2CCCN(S(=O)(=O)c3ccc(C)c(C)c3)CC2)cc1C	PKM2 activator 2.2µM
O=C1c2ccccc2S(=O)(=O)c2cc(N3CCOCC3)ccc21	uPA surface inh 2.51µM (no result: TSHR antagonist, PKM2 activator)
Cc1[nH]nc(SCC(=O)Nc2cccc(O)c2)c1[N+](=O)[O-]	PKM2 activator 10µM
COc1ccccc1NS(=O)(=O)c1cc2c(cc1C)NC(=O)CO2	PKM2 activator 7.1µM
O=C(O)CSc1cc(NS(=O)(=O)c2ccc(Cl)cc2)c2ccccc2c1O	none (no result: PKM2 activator)
Cc1ccc(S(=O)(=O)N2CCCC(C(=O)NC3CCCC3)C2)cc1Cl (stereo not drawn)	TSHR antagonist -84.4 (no result: PKM2 activator)
COc1cc(O)c2c(=O)c(-c3ccc(O[C@@H]4O[C@H](CO)[C@@H](O)[C@H](O)[C@H]4O)cc3)coc2c1	none (no result: PKM2 activator)
C=CCOc1c(Cl)cc(CNc2ccc(C)c(Cl)c2)cc1OC	none (no result: TCR activator, uPA surface inh)
COc1cc2c(cc1OC)/C(=C/C(=O)N1CCOCC1)NC(C)(C)C2	PKM2 activator 25µM
Cc1cccc(Cc2cccc(C)c2O)c1O	none (no result: TSHR antagonist, PKM2 activator)
Cc1ccc(S(=O)(=O)N2CCN(C(=O)Cc3ccc4c(c3)OCCO4)CC2)cc1C	PKM2 activator 3.16µM
COc1ccccc1C(=O)NCC(=O)OCC(=O)c1cccc2ccccc12	none (no result: PKM2 activator)
Cn1cc(CCCC(=O)NCc2ccc(F)cc2)c2ccccc21	none (no result: PKM2 activator)
Cc1ccc(Cn2ncc3c(N4CCCC4)ncnc32)cc1	PKM2 activator 12.6µM
C=CCN1c2ccccc2[C@]23C[C@@H](C(=O)OC)N(C(=O)c4cc(C)oc4C)C2=NC(C(=O)OC)=C(C(=O)OC)[C@H]13	uPA surface inh 5.62µM
Cc1ccc(S(=O)(=O)Nc2cccc(C(=O)NCc3cccnc3)c2)cc1F	uPA surface inh 3.16µM (no result: PKM2 activator)
CN1C(=O)/C(=C/c2ccc(OCc3ccccc3F)cc2)NC1=S	TSHR antagonist -70.2 (no result: PKM2 activator)
O=C1Cc2c([nH]c3ccc([N+](=O)[O-])cc23)-c2ccccc2N1	none (no result: TSHR antagonist, PKM2 activator)
Cc1ccc(S(=O)(=O)CC(=O)c2ccc([N+](=O)[O-])cc2)cc1	PKM2 activator 22µM
COc1cccc(NS(=O)(=O)c2cc3c(cc2C)NC(=O)CO3)c1	PKM2 activator 1.8µM
Cn1c(=O)c2cc(S(=O)(=O)Nc3cccc(F)c3)ccc2n(C)c1=O	PKM2 activator 5µM
COC(=O)C1C(=O)c2c([nH]c(C(=O)OCC3CCCO3)c2C)CC1C (stereo not drawn)	uPA surface inh 13µM, PKM2 activator inconclusive
CCOC(=O)N1CCN(C(=O)c2ccc3c(c2)NC(=O)/C(=C\c2ccc(OC)c(OC)c2)S3)CC1	TSHR antagonist -133 (no result: PKM2 activator)
CCCNC(=O)CCc1cc(C(C)(C)C)c(O)c(C(C)(C)C)c1	uPA surface inh 11µM
CN(CCC#N)c1ccc(/C=C(\C#N)c2ccccn2)cc1	uPA surface inh 2.51µM
Clc1ccccc1Cn1nnc2c(N3CCCC3)ncnc21	PKM2 activator 16µM (no result: uPA surface inh)
O=C(NCc1ccco1)c1ccc(COc2cc(Cl)ccc2Cl)cc1	none
COc1ccc(N2CCN(C(=O)[C@@H](NC(=O)c3ccccc3Cl)C(C)C)CC2)cc1	none
Cc1ccc(-c2nnc(SCC(=O)Nc3ccccc3F)o2)cc1	uPA surface inh 8.91µM
COc1ccc(S(=O)(=O)N2CCOCC2)cc1NC(=O)COC(=O)C1CC1C (stereo not drawn)	none (no result: PKM2 activator)
COc1ccc(-n2ncc3c(N4CCCCC4)ncnc32)cc1	uPA surface inh 1.26µM
C=CCc1cccc(CNc2nc3ccccc3n2C(C)C)c1O	uPA surface inh inconclusive, PKM2 activator 32µM (no result: TCR activator)
CS(=O)(=O)c1ccc(-c2csc(N3CCC(C(N)=O)CC3)n2)cc1	none (no result: TCR activator, uPA surface inh, PKM2 activator)
COc1ccc(N=C2CC(C)(C)CC(=O)/C2=C(/O)c2ccccc2)cc1	none
Cc1cc(C)c2nc(NNC(=O)c3ccc(S(=O)(=O)N4CCCC(C)C4)cc3)sc2c1 (stereo not drawn)	uPA surface inh 5.6µM
CC(C)CNC(=O)C1CCN(c2ccc(S(=O)(=O)N3CCOCC3)cc2)CC1	TSHR antagonist -77.4
O=C(Nc1ccc(Cl)cc1)Nc1nnc(-c2ccncc2)s1	none
COc1ccc(-c2noc(CCC(=O)Nc3cccnc3)n2)cc1	none (no result: PKM2 activator)
CC(Oc1ccccc1Cl)C(=O)Nc1ccc(S(=O)(=O)Nc2nccs2)cc1 (stereo not drawn)	none (no result: PKM2 activator)
CN1CCc2nc(SCC(=O)Nc3cccc(F)c3)c(C#N)c(-c3cccs3)c2C1	PKM2 activator 17.8µM
CCn1cc(C(=O)NCc2ccco2)c2cc(OC)c(OC)cc2c1=O	none
CCCOc1cccc(C(=O)NCCNC(=O)c2cnccn2)c1	none (no result: PKM2 activator)
O=C(COc1ccc(Cl)cc1)NCc1n[nH]c(=O)c2ccccc12	none (no result: PKM2 activator)
CC1Cc2ccccc2N1c1ncnc2c1nnn2Cc1ccccc1Cl (stereo not drawn)	none
CCOC(=O)C1=C(C)NC(SC)=C(C#N)C1CC(C)C (stereo not drawn)	none
Cc1ccc(C(=O)CCS(=O)(=O)c2ccc(F)cc2)cc1	uPA surface inh 11µM
O=C(OCCCc1cc2ccccc2c(=O)o1)c1ccccc1C(F)(F)F	none (no result: PKM2 activator)
COc1ccc(F)cc1C(=O)C1CCCN(Cc2cccn2-c2cccnc2)C1 (stereo not drawn)	PKM2 activator 35.5µM
CS(=O)(=O)N1CCC(C(=O)NCc2ccc(F)cc2)CC1	none
COC(=O)N1C2CC(=O)O[C@@H]3c4cc5c(cc4[C@]1(C)[C@@]3(Br)c1ccccc12)OCO5	none (no result: TSHR antagonist, TCR activator, uPA surface inh)
CCn1c(O)c(N=NC(=O)CNC(=O)Cc2ccccc2)c2ccccc21	none
CNS(=O)(=O)c1cccc(C(=O)NNC(=O)c2ccc(COc3ccccc3)cc2)c1	none
COCCn1c(C)cc(/C=C2/SC(=O)N(C(C)C(=O)OC)C2=O)c1C (stereo not drawn)	uPA surface inh 11.2µM
Cc1ccc(CSc2nc3ccncc3[nH]2)cc1	none
Nc1nnc(SCC(=O)c2ccc3c(c2)NC(=O)CO3)s1	PKM2 activator 28µM
CCN(CC)CCN(Cc1cc2ccc(C)cc2[nH]c1=O)C(=O)Nc1ccc(Cl)cc1	none
CCOC(=O)c1c(-c2ccco2)csc1NC(=O)CSc1nnc(N)s1	PKM2 activator 12.6µM
CCOc1ccc(N(CC(=O)NC2CCCCC2)S(=O)(=O)c2ccccc2)cc1	none
O=C(OCCOc1cccc(Cl)c1)c1ccc2ncsc2c1	PKM2 activator 16µM
NC(=O)c1cc(S(=O)(=O)NCc2ccc(F)cc2)cs1	TSHR antagonist -131.6 (no result: PKM2 activator)
